Bioassay records (PubChem BioAssay)
Hits are enriched below; roughly 19% of the tested compounds scored in any of these assays.
ELG1 DNA repair: ELG1-dependent DNA repair inhibition. 330,000 compounds, 2.3% hits. HEK293T ELG1-luciferase reporter, luminescence, 16 h; DNA damage induced by 5-fluorouridine. Potency, µM (top dose mostly 46.1 µM), hits mostly inhibitors; also: nearly all actives have a fitted effect of over 55% in size
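Reporter activity after DNA damage by 5-fluorouridine is monitored. Compound-treated cells incubate 16 hr at 37 °C, then ONE-Glo is added for 30 min before luminescence reading.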
HT1080 IDH1KD tx: toxicity to HT-1080 IDH1 knockdown cells (counter line) | 360,000 compounds, 2% hits | Potency, µM (doses to about 46.1 µM), most hits filed as cytotoxic | HT-1080 IDH1 knockdown viability, ATP luminescence, 48 h
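Cytotoxicity counter-line: IDH1KD HT-1080, 48 h, CellTiter-Glo. Curves classed by r2, magnitude and activity.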
IL-1B inflam inh: inflammasome signaling inhibition, IL-1 beta readout. THP-1 LPS/ATP IL-1B secretion, AlphaLISA, 16 h; stronger effect = lower value. activity change, % at 57.5 µM. AID 743279. 360,000 compounds, 4.7% hits; in the data active = activity change below about -50%; inconclusive = mostly about -30% to -49%
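THP-1 cells pretreated 1 hr with compounds (up to 57.5 uM final), then stimulated with LPS (250 ng/mL final) plus ATP (1.25 mM final); secreted IL-1B measured by AlphaLISA after 16 hr, decreased signal indicating inhibition.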
DT40 TDP1 no CPT: qHTS for Inhibitors of human tyrosyl-DNA phosphodiesterase 1 (TDP1): qHTS in cells in absence of CPT; AID 686978, 2013; 420,000 compounds, 15% hits; DT40 Tdp1-/- hTDP1 cells, no CPT, ATP luminescence, 48 h; Potency, µM (top dose mostly 46.2 µM), most hits filed as inhibitors; also: nearly all actives have a fitted effect of over 55% in size
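Growth of hTDP1-complemented DT40 Tdp1-knockout cells is measured by ATP luminescence after at least 48 hr compound exposure at 37 °C, with DMSO substituting for the 20 nM CPT used in the parallel screen.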
TDP1 cell CPT: growth inhibition of DT40 Tdp1-/-;hTDP1 cells with camptothecin (screen for TDP1 inhibitors) | chicken DT40 Tdp1-/-;hTDP1 cells + 20 nM CPT, ATP luminescence, 48 h | 420,000 compounds, 12% hits | Potency, µM (highest dose often 46.2 µM), usual class: inhibitors | AID 686979; also: nearly all actives have a fitted effect of over 55% in size
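Chicken DT40 Tdp1-/- cells complemented with human TDP1, 400 cells/well, exposed to compounds plus 20 nM camptothecin for at least 48 h at 37 C; viability read as ATP content by CellTiter-Glo luminescence.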
HT1080NT lethal: kills 2HG-producing HT-1080-NT fibrosarcoma cells; Potency, µM (top dose mostly 46.1 µM), usual class: cytotoxic; AID 686970; HT-1080-NT fibrosarcoma viability, CellTiter-Glo ATP luminescence, 48 h; 360,000 compounds, 1.6% hits;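 also: NT is the 2HG producing partner of a matched IDH1 knockdown line; nearly all actives have a fitted effect of over 55% in size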
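Luminescent CellTiter-Glo readout after 48 hours of compound exposure at 37 degrees C defined viability of HT-1080-NT cells. Activity was normalized to DMSO wells and cell-free media wells; concentration-response curves were fitted and assigned curve classes.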
A number is an active result; i = inactive; ? = inconclusive; nt = no result given; [ ] = remark or other dose. Unless noted, calls follow the shape of the dose curve; as a rule, active = well fitted curve in the direction sought with a large enough effect; inconclusive = small, poorly fitted or top-dose-only effect, or another doubt; inactive = no such curve, though single readings can be large; an effect the other way counts as inactive or inconclusive.

SMILES	ELG1 DNA repair	HT1080 IDH1KD tx	IL-1B inflam inh	DT40 TDP1 no CPT	TDP1 cell CPT	HT1080NT lethal
CC(C)CC1NC(=S)N(Cc2ccccc2)C1=O (stereo not given)	i	?	i	?	?	?
CC1=NOC(=O)/C1=C\c1ccc(-c2cccc(Cl)c2)o1	?	18.4µM	-100.1	5.17µM	5.8µM	?
O=[N+]([O-])c1ccc2c(c1Nc1ccccc1)=NC1(CCCCC1)N=2	i	i	i	?	?	i
COc1ccc(NC(=O)C[C@H]2C(=O)N(c3ccc(OC)cc3)C[C@@H]2C)cc1	nt	i	i	?	i	i
COc1ccc(Cl)cc1CN1C(=O)C(Cc2ccccc2)ON=C1C (stereo not given)	nt	i	i	i	?	i
CC(C)(C)C(=O)NCCc1nc(-c2ccccc2)no1	nt	i	i	i	i	i
Cc1ccc(Cc2c(-c3cccc(Cl)c3)nc3c4ccccc4ccn23)cc1	nt	i	i	?	?	i
CN(Cc1ccccc1)c1ccc(/C=C/c2sc3ccccc3[n+]2C)cc1	nt	nt	nt	0.11µM	0.089µM	nt
Cc1ccc(-c2cc(-c3ccccc3)nc(Cl)n2)cc1	?	i	i	?	i	i
O=c1cc(-c2ccccc2F)oc2ccccc12	?	i	i	?	?	i
Cc1ccc(-c2nnc(N3CCCCC3)c3ccccc23)cc1S(=O)(=O)NCC1CCCO1 (stereo not given)	?	?	i	20.6µM	18.4µM	?
CC(=O)Nc1ccc(NC(=O)c2ccc(CN3CCc4ccccc4C3)cc2)cc1	i	?	i	?	i	?
Cc1ncc2c(c1CNS(=O)(=O)c1cccs1)CCN(C(=O)/C=C/c1ccc(F)cc1F)C2	nt	nt	nt	?	i[9.04 µM]	nt
COCCCNC1=C(C#N)C(=O)NC2(CCCC2)S1	nt	i	i	i	i	i
CCCCN(C(=O)CCC(=O)Nc1cc(C)on1)C(C(=O)NC1CCCC1)c1ccc(F)cc1 (stereo not given)	i	i	-77	i	i	i
Cc1noc(C)c1S(=O)(=O)Nc1ccc2c(c1)C(=O)N([C@H](C)CO)C[C@H](C)[C@@H](CN(C)C(=O)CCCN(C)C)OCCCC[C@@H](C)O2	nt	i	i	i	i	i
O=c1c2ccccc2c(C=NC2CCN(Cc3ccccc3)CC2)c(O)n1Cc1ccc2c(c1)OCO2	6.5µM	nt	nt	nt	nt	nt
Cc1nn(-c2ccc(F)cc2)c(Cl)c1/C=N/NC(=O)c1cccs1	?	i	i	?	?	?
COc1ccc(NC(=O)N2CCC3(CC2)CCN(C(=O)c2cnccn2)CC3)cc1	nt	nt	nt	i	i	nt
O=C(CN(c1ccc(Cl)c(C(F)(F)F)c1)S(=O)(=O)c1ccccc1)Nc1cccnc1	nt	nt	nt	7.3µM	?	nt
O=C(/C=C/c1ccccc1)Nc1ccc(S(=O)(=O)N2CCOCC2)cc1	nt	i	i	i	i	i
CCCn1c2ccc(F)cc2c2nnc(SCCN3CCOCC3)nc21	i	?	i	?	18.4µM	i
Cc1cccc(-n2ccnc2SCC(=O)Nc2ccc3c(c2)OCCO3)c1	i	i	i	?	?	i
Cc1ccc(S(=O)(=O)N2C[C@H]3C(=O)C[C@@H](c4cccc(Cl)c4)N(S(=O)(=O)c4ccc(C)cc4)[C@H]3C[C@H]2c2ccc(Cl)cc2)cc1	nt	i	i	i	i	i
FC(F)(F)COc1nc(N2CCOCC2)nc(N(c2ccccc2)c2ccccc2)n1	?	?	i	20.6µM	?	?
SMILES	ELG1 DNA repair	HT1080 IDH1KD tx	IL-1B inflam inh	DT40 TDP1 no CPT	TDP1 cell CPT	HT1080NT lethal
COc1ccc(Nc2nc3cc(C)ccc3cc2C#N)cc1	i	i	i	i	?	i
Cc1ccc2cc(CN(CCN(C)C)C(=S)Nc3ccccc3)c(=O)[nH]c2c1C	9.2µM	i	-85	21µM	?	i
O=S(=O)(c1ccc(Cl)cc1)N1CCN(c2ccccn2)CC1	i	i	i	i	i	i
CCCCCCCNC(=O)C1(CC2CC(c3ccccc3)=NO2)CCNCC1 (stereo not given)	i	i	?	16µM	?	?
Cc1ccc(NC(=O)CCN2CCN(C/C=C/c3ccccc3)CC2)cc1C	i	i	-53	?	?	i
COc1ccc(Br)cc1CNC(=O)c1ccc2c(c1)N(C)CCS2	?	i	i	?	23µM	i
COc1ccc(C(=O)N2CCC3(CCN(Cc4ccccc4)CC3)CC2)cc1	nt	nt	nt	i	i	nt
O=C(NN=Cc1ccc(F)c(F)c1)c1ccc(NS(=O)(=O)c2cccs2)cc1	i	?	i	i	i	i
CCn1ccc2c(OCC(=O)Nc3ccc(C)c(Cl)c3)cccc2c1=O	nt	nt	nt	16.4µM	25.9µM	nt
CC(N)(C(=O)O)c1ccc(P(=O)(O)O)cc1 (stereo not given)	nt	nt	nt	i	i	nt
O=c1[nH]c(=O)n2c(c1-c1ccccc1)OC(CBr)C2 (stereo not given)	nt	i	i	i	i	i
CC1Cc2ccccc2N1C(=O)CSc1nnc2c(n1)[nH]c1ccc(F)cc12 (stereo not given)	i	i	?	21µM	?	i
COc1ccc(CCNC(=O)c2cc(=O)c3ccc(C)cc3o2)cc1OC	16µM	i	i	21µM	?	i
O=C(NCc1cccnc1)c1ccc2sc([C@H]3C[C@H](O)[C@@H](CO)O3)nc2c1	nt	i	i	i	i	i
FC(F)(F)c1cc(-c2ccccc2)nc(N2CCOCC2)n1	i	i	i	i	i	i
CCOC(=O)CN1C(=O)N(c2ccccc2OC)S(=O)(=O)c2ccccc21	i	i	i	i	i	i
CCOc1cc2c(C#N)c(N(CC)CC)nc(N)c2c(N)n1	nt	i	?	16µM	?	i
CCOc1ccc(OCC)c(NC(=O)c2nnn(Cc3cc(Br)ccc3OC)c2N)c1	nt	nt	nt	i	i	nt
COc1ccc(N2C(=O)C3ON(C4SC(=S)N(C)C4(C)C)C(c4ccc(Cl)cc4)C3C2=O)cc1 (stereo not given)	i	i	i	i	i	i
Fc1ccc(CNCCCSc2nnnn2-c2ccccc2)cc1	nt	nt	nt	i	?	nt
Cc1cc(/C=C(\C#N)C(=O)NCc2ccccc2)c(C)[nH]1	nt	i	i	?	?	i
COCCN(C(=O)COC(=O)/C=C/c1nc2ccccc2s1)c1c(N)n(Cc2ccccc2)c(=O)[nH]c1=O	?	?	-96	?	?	i
Cc1ccccc1OCc1nc(C#N)c(N2CCCC2)o1	i	i	-58.4	i	i	i
CCOc1ccc(CCNC(=O)CSc2cc(=O)n(CC)c3ccccc23)cc1OCC	i	i	i	?	?	i
